# From the supplement of paper PMC10981050
# Several values for one entry are separate records, joined by “and”; a condition that tells them apart may be missing. Equal values may be shown once.
# Experiments:
# Test in all cases: cell viability relative to vehicle control; higher = less cytotoxic
# Details in all cases: 10 µM
# [1] = test system: K562
# Method in brief: (§1)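 Screening covered the Selleck bioactive, kinase and epigenetic probe libraries, less identity-inconsistent compounds, on CRISPR-edited mutant clones and isogenic wild-type clones of four leukaemia lines. Cells, at 2000 per well in 50 µL medium, received a single 10 µM acoustically dispensed dose. After 48 h the supernatant was removed and CellTiter-Glo luminescence was read. Viability was analysed in Genedata Screener as percent of the on-plate vehicle control.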
# [2] = test system: MARIMO
# Method in brief: as §1
# [3] = test system: MOLM14
# Method in brief: as §1
# [4] = test system: OCI-AML2
# Method in brief: as §1
Compound,cell viability ([1]; SRSF2 genotype: SRSF2 P95H/wt),cell viability ([1]; SRSF2 genotype: SRSF2 wt/wt) [%],cell viability ([2]; SRSF2 genotype: SRSF2 P95H/wt) [%],cell viability ([2]; SRSF2 genotype: SRSF2 wt/wt) [%],cell viability ([3]; SRSF2 genotype: SRSF2 P95H/wt) [%],cell viability ([3]; SRSF2 genotype: SRSF2 wt/wt) [%],cell viability ([4]; SRSF2 genotype: P95H/wt) [%],cell viability ([4]; SRSF2 genotype: wt/wt) [%]
COc1cc(-c2oc3cc(O)cc(O)c3c(=O)c2OC2OC(COC3OC(C)C(O)C(O)C3O)C(O)C(O)C2OC2OC(C)C(O)C(O)C2O)ccc1O (centres undefined) [Typhaneoside],103%,98.7,93.9,106,98.5,106,110,105
COC(=O)C1=COC(OC2OC(CO)C(O)C(O)C2O)C2C(CO)=CC(O)C12 (centres undefined),105% and 104%,109,105,93.2,105,107,98.6,98.7
N#Cc1c(NC(=O)c2cccc3ccccc23)sc2c1CCCC2 [JNK inhibitor IX],16.2% and 37.1%,34.9,6.04,9.03,14.5,3.68,8.78,12.3
CC1CCC2(OC1)OC1CC3C4CCC5CC(OC6OC(CO)C(O)C(O)C6OC6OC(CO)C(O)C(O)C6O)CCC5(C)C4CCC3(C)C1C2C (centres undefined) [Timosaponin A3],7.72% and 10%,28.3,3.39,3.93,1.66,0.73,0.43,0.73
CN(C)CCc1c[nH]c2ccc(CS(=O)(=O)N3CCCC3)cc12 [Almotriptan malate (Axert)],101% and 87%,91,84.3,101,96.9,95.9,99.2,87.6
CC1=C(/C=C/C(C)=C/C=C/C(C)=C\C(=O)O)C(C)(C)CCC1 [Isotretinoin],91.5% and 95.7%,87.2,69.3,76.9,65.4,81.5,15.7,41.8
CCOC(=O)/C=C\C(=O)OCC [Diethylmaleate],102% and 96.1%,99.8,97.5,109,104,105,98.9,111
Nc1cc(C(F)(F)F)c(-c2cc(N3CCOCC3)nc(N3CCOCC3)n2)cn1,30.2% and 37.9%,31.9,23.2,20.3,11.9,11,11.6,15.7
CCOC(=O)COc1ccc(/C=C2/SC(=S)NC2=O)cc1OC,90.9% and 94.4%,94.3,88.8,101,2.04,3.45,104,91.8
N#Cc1ccc2ncnc(NCCc3ccccc3)c2c1 [Senexin A],85% and 87.1%,92.4,91.8,94,77.1,95.1,58.2,63
CC1CNC(=O)NC1=O (centres undefined) [Dihydrothymine],102% and 110%,97.3,96.7,108,97.7,103,94,105
O=CN1CC/C(=C/c2ccc3c(c2)OCO3)C1=O,99.4% and 95.3%,94.6,95.2,104,75.9,90.1,67.1,74.7
Cn1c(=O)c(F)c(Nc2ccc(I)cc2F)c2c(=O)n(C[C@@H](O)CO)cnc21,66.4% and 83.6%,77,43.7,36.3,45.7,29.8,47.5,46.9
"CC(=O)c1ccc(O)cc1O [2,4-Dihydroxyacetophenone]",100% and 87%,86.2,93.5,99.8,96,94.1,92.3,94.8
C[C@@H]1O[C@@H](OC[C@H]2O[C@@H](Oc3cc(O)c4c(=O)cc(-c5ccc(O)cc5)oc4c3)[C@H](O[C@@H]3O[C@@H](C)[C@H](O)[C@@H](O)[C@H]3O)[C@@H](O)[C@@H]2O)[C@H](O)[C@H](O)[C@H]1O [ligustroflavone],103%,106,97.1,105,90.7,103,107,108
CC1=C[C@H](O)CC(C)(C)[C@H]1/C=C/C(C)=C/C=C/C(C)=C/C=C/C=C(C)/C=C/C=C(C)/C=C/C1=C(C)C[C@@H](O)CC1(C)C [lutein],99.5% and 98.9%,95.8,88.7,100,88.8,110,103,107
CC(C)=C[C@H]1C[C@](C)(O)[C@@H]2[C@H]3CC[C@@H]4[C@@]5(C)CC[C@H](O[C@@H]6OC[C@H](O)[C@H](O[C@@H]7O[C@H](CO)[C@@H](O)[C@H](O)[C@H]7O[C@@H]7OC[C@@H](O)[C@H](O)[C@H]7O)[C@H]6O[C@@H]6O[C@@H](C)[C@H](O)[C@@H](O)[C@H]6O)C(C)(C)[C@@H]5CC[C@@]4(C)[C@@]34CO[C@@]2(C4)O1 [Jujuboside B],117% and 106%,102,108,113,107,106,97.2,108
CN1CCC[C@H]1c1cccnc1 [nicotine ditartrate],101% and 97.3%,97.6,105,117,99.1,101,95.6,106
